Consider 40 compounds from PubChem BioAssay AID488815 (Broad Institute, 2010).

In this test the target is CAAX prenyl protease 1 (Saccharomyces cerevisiae (strain ATCC 204508 / S288c)) (UniProt P47154). Put plainly: yeast CAAX protease Ste24 inhibition – biochemical, S. cerevisiae, plate reader, cherry-pick, dose response (AID 488815).

Measured potencies and affinities stand elsewhere. Inconclusive results are not listed. Calls of active or inactive are those of the source. No rule for the calls is given here.

Chain of CAAX prenyl protease 1 (Saccharomyces cerevisiae (strain ATCC 204508 / S288c)) (P47154 whole entry, looked up): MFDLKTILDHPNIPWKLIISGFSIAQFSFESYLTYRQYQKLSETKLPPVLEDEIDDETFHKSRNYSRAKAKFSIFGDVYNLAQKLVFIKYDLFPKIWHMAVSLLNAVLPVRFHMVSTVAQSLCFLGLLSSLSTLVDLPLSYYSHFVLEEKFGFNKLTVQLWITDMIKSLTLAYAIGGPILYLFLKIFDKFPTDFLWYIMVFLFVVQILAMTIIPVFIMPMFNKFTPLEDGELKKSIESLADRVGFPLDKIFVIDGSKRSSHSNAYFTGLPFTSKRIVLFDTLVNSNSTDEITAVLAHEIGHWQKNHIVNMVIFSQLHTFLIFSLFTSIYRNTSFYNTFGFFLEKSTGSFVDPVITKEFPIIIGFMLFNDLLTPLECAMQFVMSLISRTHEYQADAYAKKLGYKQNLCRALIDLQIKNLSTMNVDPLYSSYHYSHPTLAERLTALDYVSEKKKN

In the case of `COc1ccc(/C=N/NC(=O)c2ccc(Cl)cc2)cc1COC(C)=O`, the compound was classed as inactive. `CC(=O)N(C)c1ccc(NC(=O)/C=C/c2ccccc2Cl)cc1`: the call was inactive. As to `CC(=O)N[C@@H](C)c1nc2ccccc2n1CCCN1CCN(c2nc(-c3ccc(C)cc3)cs2)CC1`, the call was inactive. On to `CCN1CCN(c2ccc(NC(=O)c3cccc(OCc4ccccc4)c3)cc2)CC1`, for which the call was inactive. For the compound `O=C(CC1(O)C(=O)N(C/C=C/c2ccccc2)c2ccccc21)c1ccccn1` (stereo not given), the call was inactive. Consider `O=C(O)c1ccc2cccc(Cl)c2c1O`, for which the compound was called inactive. For the compound `CC(C)CNC(=O)COc1cccc(C(=O)NCc2ccccc2)c1`, the result was inactive. Next, `O=C(COC(=O)c1ccccc1Cc1ccccc1)NC1CCS(=O)(=O)C1` (stereo not given): “inactive”; `COc1ccccc1-n1c(-c2ccccc2)c[nH]c1=S`: “inactive”; `c1cnn(Cc2cnc(N3CCOCC3)s2)c1`: “inactive”. As to `CSc1ccc(C(=O)C2CCCN(C(=O)c3cccnc3SC)C2)cc1` (stereo not given), the result was inactive.

Turning to `COc1ccc(-c2cc(C(=O)NCCCN3CCCC3=O)c3ccccc3n2)cc1`, the outcome was inactive. Next, `CC1(C)CC2CC(C)(CN2S(=O)(=O)c2ccc(N)cc2)C1` (stereo not given): “inactive”; `CN(C(=O)COC(=O)c1cc([N+](=O)[O-])ccc1Sc1ccccc1)C1CCS(=O)(=O)C1` (stereo not given): “inactive”; `CCn1c(C)nc2c(=O)oc3ccccc3c21`: “inactive”. Take `CC(=O)Nc1ccc(Cl)cc1C1COC(=O)C1=N` (stereo not given): the result was inactive. Next, `CCC(COC)NC(=O)CCc1nnc(Cc2cccc(C(F)(F)F)c2)o1` (stereo not given): “inactive”; `CCN(CC)CCN(C(=O)c1ccc2ccccc2c1)c1nc2ccc(F)cc2s1`: “inactive”; `C=C(C)C1(O)OC(=O)C=C1OC` (stereo not given): “inactive”.

Turning to `COc1cccc(-c2nc(C#N)c(N3CCN(C(=O)c4ccco4)CC3)o2)c1`, the outcome was inactive.

In the case of `CC(C)CC(=O)NC(=S)Nc1ccc(S(=O)(=O)Nc2nccs2)cc1`, the result was inactive. For the compound `COc1cccc(/C=N/NC(=O)c2nnn(-c3nonc3N)c2C(C)C)c1OCc1ccc(F)cc1`, the compound was classed as inactive.

As to `COc1ccc(Br)cc1C(=O)Nc1cc(C)cc(C)c1`, the call was inactive. The entry for `CC(Cc1cccs1)NC(=O)Nc1ccc([N+](=O)[O-])cc1` (stereo not given) is “inactive”; for `O=C(c1cc(-c2ccccc2)nc2ccccc12)N1CCN(c2ccccn2)CC1` it is “inactive”; for `CCN(C(=O)COC(=O)c1cc(-c2cccs2)nc2ccccc12)C1CCS(=O)(=O)C1` (stereo not given) it is “inactive”. With `COc1ccccc1NC(=O)CN(c1ccc(C23CC4CC(CC(C4)C2)C3)cc1)S(C)(=O)=O`, the outcome was inactive. On to `COc1ccc(-n2c(SCc3ccc([N+](=O)[O-])cc3)nnc2-c2ccc(C)cc2)cc1`, for which the outcome was inactive. For the compound `C/C(Cl)=C\Cn1c(O)c(N=NC(N)=S)c2cc(Br)ccc21`, the call was inactive. The entry for `O=C(COC(=O)c1ccc(S(=O)(=O)N2CCCC2)cc1)NCc1ccccc1` is “inactive”; for `Cc1ccc(S(=O)(=O)Nc2ccccc2C(=O)NCC2CCCO2)cc1` (stereo not given) it is “inactive”; for `O=C(Nc1sc2c(c1C(=O)c1ccc(Cl)cc1)CCCC2)c1cccnc1` it is “inactive”. For `CCOc1ccc(N(CC(=O)NC2CC3CCC2C3)S(=O)(=O)c2ccccc2)cc1` (stereo not given), the result was inactive. As to `COc1ccc(Cc2nc3ccc(C(=O)N4CCCC4)cc3o2)cc1`, the compound was called inactive. The entry for `COc1ccc(C(C(=O)NC2CCCCC2)N(C(=O)c2snc(C(N)=O)c2N)c2ccc(OC)cc2OC)cc1` (stereo not given) is “inactive”; for `Cc1ccc(NC(=O)CCc2ccc(S(=O)(=O)NC3CCCCC3)cc2)cc1` it is “inactive”; for `COc1ccc(C)cc1NC(=O)CCC(=O)Nc1ccc2nc(N3CCN(C)CC3)cc(C)c2c1` it is “inactive”. In the case of `CCCC(=O)N1CCN(c2ccc(NC(=O)c3cc4ccccc4o3)cc2Cl)CC1`, the compound was classed as inactive.

Consider `Cc1cccc(N2CCc3c2nc2ccc(Br)cc2c3N)c1`, for which the result was inactive. Turning to `CN(C)CC(C)(C)CNC(=S)NCc1ccc2c(c1)OCO2`, the outcome was inactive.
